A short description of assay [1]: qHTS assay for small molecule agonists of the p53 signaling pathway (AID 651631; calls by dose curve; further: nearly all actives have a fitted effect of over 15% in size; further: potency means the concentration at half of the fitted maximal effect). The method in brief:
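Read-out is beta-lactamase FRET fluorescence measured 2 h after substrate addition at room temperature, in HCT-116 cells with a p53 response element-driven reporter exposed to compounds for 16 h at 37 °C.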

Assay [2] in a line: qHTS assay for small molecules that induce genotoxicity in human embryonic kidney cells expressing luciferase-tagged ATAD5 (AID 651632). Further: nearly all actives have a fitted effect of over 15% in size. The method in brief: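 Luminescence read-out: after 16 hr compound exposure at 37C, ATAD5-luciferase HEK293T cells received Amplite, 30 min RT, then CCD imaging. A rise in signal marks genotoxic stress.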
Assay [3] in a line: qHTS assay for small molecule agonists of the p53 signaling pathway - cell viability (AID 651633; calls by dose curve;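 further: p53RE-bla HCT reporter cells with a stable beta-lactamase p53 reporter; series mostly up to about 83 µM; nearly all actives have a fitted effect of over 30% in size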). The method in brief:
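p53RE-bla cells were treated with compound for 16 hours at 37 C. Cytotoxicity was then measured as CellTiter-Glo luminescence after 30 min at room temperature.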

Assay [4] can be described thus: qHTS assay for small molecules that induce genotoxicity in human embryonic kidney cells expressing luciferase-tagged ATAD5 - cell viability (AID 651634; calls by dose curve; further: nearly all actives have a fitted effect of over 25% in size; further: potency means the concentration at half of the fitted maximal effect). In short, it runs like this: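 HEK293T ATAD5-luc cells, 2,000/well; compound 15.5 hr, 37C/5% CO2; CellTiter-Fluor 30 min, 37C; fluorescence read.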
A short description of assay [5]: qHTS assay for small molecule disruptors of the mitochondrial membrane potential - cell viability (AID 720634; calls by dose curve;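 further: human HepG2 liver cancer cells; series mostly up to about 83 µM; nearly all actives have a fitted effect of over 20% in size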). In short, it runs like this:
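Luminescence from CellTiter-Glo (ATP content) gave viability in HepG2 cells, read in the same wells as the MMP dye assay after 1 hr compound exposure at 37 C.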

Assay [6] in a line: qHTS assay for small molecule disruptors of the mitochondrial membrane potential (AID 720635). Further: potency means the concentration at half of the fitted maximal effect. In short, it runs like this: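 HepG2 cells exposed to compound 1 hr at 37C, then Mito-MPS dye 30 min. Ratio read of aggregate (540/590 nm) versus monomer (490/535 nm) fluorescence.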
A short description of assay [7]: qHTS assay to test for compound auto fluorescence at 590 nm (red) in HepG2 cells (AID 720674). The method in brief:
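Fluorescence at 590 nm emission following 540 nm excitation was recorded from HepG2 wells one hour after compound transfer, with DMSO-only wells as vehicle and Rose Bengal sodium equivalency as the scale.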

The nature of assay [8]: qHTS assay to test for compound auto fluorescence at 535 nm (green) in HepG2 cells (AID 720675).
Assay [9] in a line: qHTS assay to test for compound auto fluorescence at 590 nm (red) in HEK293 cells (AID 720679). In short, it runs like this: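 Each well held 2,000 HEK293 cells in medium containing 10% dialyzed FBS. Following 4-5 hr attachment at 37C, 23 nL test compound or DMSO was added; plates sat overnight, and red fluorescence (540/590nm) was recorded.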
Assay [10] in a line: qHTS assay to test for compound auto fluorescence at 460 nm (blue) in HEK293 cells (AID 720678). The method in brief: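 Cells were seeded and left to adhere for 4-5 hr at 37C. Compounds were then pin-transferred. After an overnight incubation at 37C under 5% CO2, intrinsic fluorescence at 405/460 nm was measured and referenced to triamterene.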

A number with no mark means an inactive call. Results filed as inconclusive are left out. Activity calls are given as the source filed them. Unless noted, the call rests on the fitted dose curve; in most records, active means well fitted curve in the direction sought with a large enough effect in the repeat runs; inconclusive means weak or mixed curves; inactive means no such curve, though single readings can be large; an effect the other way counts as inactive or inconclusive.
On the % scale 0 is the no-effect control and ±100 the full control effect.

`CCS(=O)(=O)C(C)(C)S(=O)(=O)CC`: the Potency entry in assay [1], in assay [2], in assay [3], in assay [4], in assay [5] and in [6] was “inactive” each time. The result in assay [7], in assay [8] and in assay [9] was inactive.
In the case of `CCCSC(=O)Cl`, the Potency result in assay [1], in assay [2], in assay [3], in [4], in assay [5] and in [6] was “inactive” throughout. Also, the molecule was classed as inactive in assay [7] and in [10].
For `BrCCCCCCBr`, the Potency result in assay [1], in assay [2], in assay [3], in assay [4], in assay [5] and in assay [6] was “inactive” each time. Moreover, the result in [7] and in [8] was inactive.
As for `[As]#[In]`, the Potency result in [1], in assay [2], in assay [3], in assay [4], in assay [5] and in assay [6] was “inactive” each time. Moreover, the outcome in assay [8] and in assay [9] was inactive.
`Nc1ccccc1Cl`: the Potency result in assay [1], in assay [2], in assay [3], in assay [4], in assay [5] and in assay [6] was “inactive” in each case. In addition, the outcome in [8], in assay [10] and in assay [9] was inactive.
Turning to `N#Cc1ccncc1`, the Potency entry in assay [1], in assay [2], in assay [3], in [4] and in assay [5] was “inactive” each time. The molecule was called inactive in assay [7], in [8], in assay [10] and in assay [9].
On to `OC(c1ccc(F)cc1)(c1cncnc1)c1ccccc1Cl` (stereo unspecified), for which the Potency entry in assay [1], in [2], in [3], in [4], in assay [5] and in [6] was “inactive” each time. Further, the molecule was called inactive in assay [7] and in [10].
Turning to `Cc1coc2c1CCC(C)C2` (stereo unspecified), the Potency entry in assay [1], in assay [2], in assay [3], in assay [4] and in assay [5] was “inactive” in each case. For the same molecule, the Potency in [6] is 25.1 µM (active). In addition, the call in assay [7], in assay [8], in assay [10] and in assay [9] was inactive.
On to `COc1cc(OC)nc(Sc2cccc(Cl)c2C(=O)O)n1`, for which the Potency entry in assay [1], in assay [2], in assay [3], in assay [4], in assay [5] and in [6] was “inactive” in each case. The molecule was classed as inactive in assay [7], in assay [10] and in assay [9].
Consider `ClCC(Cl)(Cl)Cl`, for which the Potency result in assay [1], in [2], in assay [3], in assay [4], in [5] and in assay [6] was “inactive” in each case. Further, the molecule was called inactive in assay [7], in assay [8], in assay [10] and in assay [9].
Regarding `CCC/C(=N\OCC)C1=C(O)CC(CC(C)SCC)CC1=O` (stereo unspecified), the Potency result in [1], in [2], in [3], in assay [4], in assay [5] and in assay [6] was “inactive” each time. Besides, the molecule was called inactive in [7], in assay [8] and in assay [9].
As for `CCC(Cl)[N+](=O)[O-]` (stereo unspecified), the Potency result in [1], in [2], in assay [3], in assay [4], in [5] and in assay [6] was “inactive” in each case. Moreover, the molecule was called inactive in assay [7], in [10] and in [9].
In the case of `CN(C)CCc1ccc(O)cc1`, the Potency result in [1], in [2], in assay [3], in assay [4], in assay [5] and in assay [6] was “inactive” throughout. Also, the call in assay [8], in [10] and in assay [9] was inactive.
For the molecule `O=P(O)(Oc1ccccc1)Oc1ccccc1`, the Potency result in assay [1], in assay [2], in assay [3], in assay [4], in assay [5] and in assay [6] was “inactive” each time. In addition, the molecule was classed as inactive in [8] and in assay [9].
`Cc1cc(C)c(C(=O)P(=O)(C(=O)c2c(C)cc(C)cc2C)c2ccccc2)c(C)c1`: the Potency entry in assay [1], in [2], in assay [3], in assay [4], in assay [5] and in assay [6] was “inactive” in each case. The result in assay [10] and in [9] was inactive.
With `O=NN1CCCCC1`, the Potency entry in assay [1], in assay [2], in [3], in assay [4], in [5] and in assay [6] was “inactive” each time. The result in [8], in assay [10] and in [9] was inactive.
With `NC(=O)O`, the Potency entry in assay [1], in assay [2], in assay [3], in assay [4], in assay [5] and in assay [6] was “inactive” each time. In addition, the call in [7] and in [10] was inactive.
As to `CCCCCCI`, the Potency result in assay [1], in [2], in assay [3], in [4], in assay [5] and in [6] was “inactive” each time. The call in assay [7], in [8], in assay [10] and in [9] was inactive.
Turning to `Clc1cccc(N2CCNCC2)c1`, the Potency result in assay [1], in [2], in assay [3], in assay [4] and in [5] was “inactive” throughout. Further, the result in assay [7], in assay [8], in [10] and in [9] was inactive.
Regarding `CCC1(c2ccccc2)C(=O)N=C(O)NC1=O` (stereo unspecified), the Potency entry in assay [1], in [2], in assay [3], in [4], in assay [5] and in [6] was “inactive” in each case. The outcome in assay [7], in assay [8], in assay [10] and in assay [9] was inactive.
`Nc1cc(Cl)ccc1O`: the Potency in assay [1] was 26.4 µM (active); in assay [4] it was 23.5 µM (active); in assay [6], 9.37 µM (active). Also, the Potency result in assay [2], in assay [3] and in assay [5] was “inactive” throughout. The call in assay [8] and in assay [9] was inactive.
Turning to `COCC(=O)N(c1c(C)cccc1C)N1CCOC1=O`, the Potency result in assay [1], in [2], in assay [3], in assay [4], in [5] and in [6] was “inactive” in each case. Besides, the result in assay [7] and in [10] was inactive.
Consider `CSc1nc(N=[N+]=[N-])nc(NC(C)C)n1`, for which the Potency entry in [1], in assay [2], in assay [3], in [4], in assay [5] and in assay [6] was “inactive” throughout. The outcome in [7], in [8] and in assay [10] was inactive.
`N#CCNCC#N`: the Potency result in assay [1], in assay [2], in assay [3], in assay [4], in [5] and in [6] was “inactive” in each case. The molecule was classed as inactive in [7], in assay [8] and in assay [10].
In the case of `C[C@@H]1CN(C2CCC(C#N)(c3ccc(F)cc3)CC2)CC[C@]1(C(=O)O)c1ccccc1` (stereo partly specified), the Potency entry in assay [1], in [2], in assay [3], in [4], in assay [5] and in assay [6] was “inactive” each time. In addition, the fluorescence, % of fluorescein control in assay [8] is -0.0057% [at 18.6 µM]. Besides, the fluorescence, % of triamterene in assay [10] is 0.0981% [at 18.6 µM]. In addition, the fluorescence, % of fluorescent control in assay [9] is 0.571% [at 18.6 µM].
`N#CCBr`: the Potency entry in [1], in assay [2], in assay [3], in assay [4] and in [5] was “inactive” each time. Besides, the result in [7] and in assay [8] was inactive.
On to `c1cc2c(c(N3CCNCC3)c1)OCCO2`, for which the Potency entry in assay [1], in assay [2], in [3], in assay [4] and in assay [5] was “inactive” each time. The molecule was called inactive in assay [7], in [8], in assay [10] and in [9].

For the origin of these results see PubChem BioAssay (Tox21).
